Measurements as given in PubChem BioAssay AID540256 (National Center for Advancing Translational Sciences (NCATS), 2011).
Hit rate of the full screen: of about 300,000 compounds, about 3,700 (1.2%) were called active. About 20% were inconclusive and are not listed. The full list was thinned out, with actives kept by preference. A number with no mark means an inactive call. The call rests on the fitted dose curve; tested in HEK293 cells.

Test: qHTS for Inhibitors of binding or entry into cells for Lassa Virus; further: nearly all actives have a fitted effect of over 50% in size
Conditions: Lassa virus pseudotype entry inhibition, cell reporter; series mostly up to 37.9 µM; activity change, negative = inhibition: at the top concentration
On the % scale 0 is the no-effect control and ±100 the full control effect; potency means the concentration at half of the fitted maximal effect.

SMILES | activity change, negative = inhibition | Potency
Cc1ccccc1-n1c(SCC(=O)NCc2cccs2)nnc1-c1ccncc1 | 13.7% | 
Cc1cccn2c(=O)c(/C=C3\SC(=S)N(CC(C)C)C3=O)c(NCCCOC(C)C)nc12 | 3.06% | 
O=C(c1ccc(F)cc1)c1c[nH]c(C(=O)NCc2cccnc2)c1 | -22.6% | 
COc1ccc(Nc2nc(-c3ccccc3)cs2)cc1 |  | 20.6 µM (active)
COc1ccc(/C=C2/SC(=O)N(CCCCCC(=O)Nc3ccccc3C(=O)O)C2=S)cc1 |  | 11.2 µM (active)
O=C(NCc1cccnc1)c1cn(-c2ccccc2)nc1-c1cccs1 | 17.4% | 
CCN(C(=O)CSc1cccc[n+]1[O-])c1ccccc1 | -2.75% | 
OC(COc1ccccc1)Cn1cc(Br)cn1 (configuration not stated) | -20.5% | 
COc1ccc(OC)c(Cc2cnc3nc(N)nc(N)c3c2C)c1 |  | 0.251 µM (active)
O=C(CSc1nc2[nH]c(=O)[nH]c(=O)c2s1)Nc1cccc(F)c1 | 9.68% | 
Cc1ccc(OCC(=O)N/N=C/c2ccncc2)cc1 | -13.7% | 
Cc1ccc(-c2nn(-c3ccc(F)cc3)cc2C(=O)NCC(c2cccs2)N2CCOCC2)cc1 (configuration not stated) | -4.1% | 
CCCC(O)(c1ccccc1)C(c1ccccc1)c1ccccn1 (configuration not stated) | 13.1% [at 46.1 µM] | 
COc1cc(Cl)c(C)cc1NC(=O)CN1CCCCCC1 | -0.418% | 
CC1CCC2CCCCC2N1C(=O)c1cc([N+](=O)[O-])cc([N+](=O)[O-])c1 (configuration not stated) | -2.98% | 
C/C(=N\NC(=O)c1ccccc1F)c1ccccn1 |  | 7.08 µM (active)
COc1ccc(-c2cn3nc(N4CCC(C(=O)Nc5cccc(C)c5C)CC4)sc3n2)cc1 | 18.7% [at 46.1 µM] | 
Cc1cc([N+](=O)[O-])ccc1NS(=O)(=O)c1ccccc1 | 13.3% [at 46.1 µM] | 
Cc1ccc(NC(=O)C2CC2)cc1S(=O)(=O)N1CCOCC1 | 0% [at 46.1 µM] | 
CCOC(=O)CCC(NC(=O)c1ccc(CNc2nc3cc(C(F)(F)F)ccc3nc2C(=O)OCC)cc1)C(=O)OCC (configuration not stated) | -7.13% | 
Brc1ccc(-c2csc(N/N=C/c3ccc4c(c3)OCO4)n2)cc1 | 7.35% | 
O=C(OC12CC3CC(CC(C3)C1)C2)c1ccc(NCc2cc(O)ccc2O)cc1 |  | 10 µM (active)
CC12C=C(C=Cc3ccc(F)cc3)C(C)(C1)C(c1ccc(F)cc1)CC2=O (configuration not stated) | -4.68% [at 14.3 µM] | 
O=C(CCNC(=O)c1ccccc1Cl)NN=Cc1ccco1 | 8.83% | 
O=C(NC(=O)c1ccccc1)NC(=O)c1ccccc1 | 3.38% | 
N#CCc1c[nH]c2ccc([N+](=O)[O-])cc12 | 17.9% [at 46.1 µM] | 

SMILES | activity change, negative = inhibition | Potency
CCOC(=O)N1CCN(C(=O)COc2ccc3oc4c(c3c2)CCCC4)CC1 |  | 10 µM (active)
CCN(c1ccccc1)S(=O)(=O)c1cccc(C(=O)O)c1 | 5.63% | 
Cc1ccccc1NC(=O)Cn1cc(C(=O)C2CC2)c2ccccc21 | 9.91% [at 46.1 µM] | 
O=C(O)c1ccc(NN=CC2=C(N3CCOCC3)/C(=C/c3ccccc3)CC2)cc1 | -15.5% | 
Cc1ccc(Br)c(NS(=O)(=O)c2cccc(C(=O)N3CCNC(=O)C3)c2)c1 | -10.2% | 
COCC(C)n1c(SCC(=O)NC2CCCCC2C)nc2ccccc2c1=O (configuration not stated) | -23.2% | 
CC1CCN(C(=O)CCc2nnc3ccc(NCc4ccco4)nn23)CC1 | 10.6% [at 46.1 µM] | 
c1ccc(C(c2ccccc2)N2CCN(Cc3nnnn3C3CCCCC3)CC2)cc1 |  | 11.6 µM (active)
COC(=O)Nc1nc2ccc(Sc3ccccc3)cc2[nH]1 | 9.81% | 
CCOC(=O)c1ccc(NC(=O)C2CCN(S(=O)(=O)c3ccc4c(c3)CCCC(=O)N4)CC2)cc1 | -0.487% [at 46.1 µM] | 
CSc1ncc(Sc2ccccc2)c(C(=O)O)n1 | -7.12% | 
O=C(Nc1ccc2ccccc2c1)Nc1ccc2snnc2c1 |  | 12.6 µM (active)
COc1ccccc1C(=O)NC(CCSC)C(=O)N1CCN(C/C=C/c2ccccc2)CC1 (configuration not stated) | -28.6% | 
O=C1c2ccccc2C(=O)N1CCCCCCN1C(=O)c2ccccc2C1=O | 0% [at 46.1 µM] | 
O=C(Nc1cccc([N+](=O)[O-])c1)c1ccc2c(c1)OCO2 | -0.181% | 
COc1cc(C(=O)N2CCN(c3ccc(Nc4ccc(C)cc4)nn3)CC2)cc(OC)c1OC | -25.3% [at 46.1 µM] | 
O=C(N/N=C/c1ccc(O)c2ccccc12)c1cccnc1 | 16.8% | 
COc1cc(C2C(C(=O)c3cccs3)=C(O)C(=O)N2CCN2CCOCC2)ccc1OCCC(C)C (configuration not stated) | -8.18% [at 46.1 µM] | 
Cc1cccc(C(=O)Nc2ccc(C(=O)N/N=C/c3cccc(C)n3)cc2)c1 | -11.5% [at 46.1 µM] | 
CC(=O)Nc1cccc(/C(C)=N/NC(=O)c2ccccc2Cl)c1 | 1.02% | 
O=S(=O)(Nc1ccc2ccccc2c1)N1CCCCC1 | -23.8% [at 46.1 µM] | 
O=C(CN1C(=O)c2ccccc2S1(=O)=O)N1CCc2ccccc21 |  | 0.259 µM (active)
Cc1cc(C)c(NC(=O)CN2C(=O)c3cccnc3Oc3ccc(Cl)cc32)c(C)c1 | 20.7% [at 46.1 µM] | 
O=C(COC(=O)c1ccc(O)cc1O)NC(=O)c1ccccc1 | -1.32% | 
CC(NC(=O)c1ccccc1)C(=O)OCC(=O)Nc1cccc(S(=O)(=O)N2CCCC2)c1 (configuration not stated) | -1.7% | 
CCN(CC)S(=O)(=O)c1ccc2[nH]cc(C(=O)NCCc3ccccc3)c(=O)c2c1 |  | 0.224 µM (active)
